The structures appear in SMILES notation.

What all share (type): functional
Experiment [1] concerns Plasmodium falciparum. Kind of experiment: GSK_TCMDC: Inhibition of Plasmodium falciparum 3D7 in whole red blood cells, using parasite LDH activity as an index of growth. Test compounds present at 2uM.
Experiment [2] deals with Plasmodium falciparum. Kind of experiment: GSK_TCMDC: Inhibition of Plasmodium falciparum Dd2 in whole red blood cells, using parasite LDH activity as an index of growth. Test compounds present at 2uM.
The test system of a further experiment is HepG2. Kind of experiment: GSK_TCMDC: Percent inhibition of human HepG2 cell line. Test compounds present at 10uM.

One may read the Inhibition as the share of the control response that was lost under treatment. A higher Inhibition goes with a response far below the control. Take `O=C(NC12CC3CC(CC(C3)C1)C2)C(=O)c1c[nH]c2ccccc12`: the Inhibition in the experiment with Plasmodium falciparum [1] turned out to be 97%; with Plasmodium falciparum [2] it was 2%; with HepG2 it was 16%.

As for `CCN(CC)CCN(Cc1ccc(-c2ccc(C(F)(F)F)cc2)cc1)C(=O)Cn1c(CCc2ccc(F)c(F)c2F)nc(=O)c2ccc(F)cc21.O=C(O)C(O)C(O)C(=O)O`, the values for the Inhibition in the experiment with Plasmodium falciparum [1], with Plasmodium falciparum [2] and in the experiment on HepG2 were 98%, 46% and 19%, respectively.

Turning to `Cc1cc(NC(=O)c2cccs2)ccc1OC1CCN(Cc2ccc(F)cc2)C1.O=C(O)C(F)(F)F` (configuration not stated), the values for the Inhibition in the experiment with Plasmodium falciparum [1], in the experiment with Plasmodium falciparum [2] and with HepG2 were 95%, 92% and 0%, respectively.

For `O=C(Nc1ccc(OC2CCN(Cc3ccc(F)cc3)CC2)c(Cl)c1)c1ccsc1.O=C(O)C(F)(F)F`, the Inhibition in the experiment on Plasmodium falciparum [1] turned out to be 94%; in the experiment with Plasmodium falciparum [2], 90%; in the experiment with HepG2, 5%.

For `O=C(O)C(F)(F)F.c1ccc(C(c2ccccc2)N2CCC(NCc3ccc(OCCCN4CCCCC4)cc3)CC2)cc1`, the Inhibition with Plasmodium falciparum [1] was found to be 100%; in the experiment with Plasmodium falciparum [2], 100%; with HepG2, 74%.

Regarding `O=[N+]([O-])c1ccc(C=NNc2nc3ccccc3[nH]2)cc1`, the Inhibition in the experiment on Plasmodium falciparum [1] came to 100%; in the experiment on Plasmodium falciparum [2], 98%; with HepG2, 11%.

As for `Cc1cccc2nc(-c3ccc(-c4cccc(CN5CC(C)OC(C)C5)c4)s3)[nH]c12.O=C(O)C(F)(F)F` (configuration not stated), the Inhibition in the experiment with Plasmodium falciparum [1] was determined as 98%; in the experiment with Plasmodium falciparum [2], 79%; with HepG2, 6%.

Turning to `Cc1c(Oc2ccc(-n3ccnc3)cc2)ncnc1N1CCC2(CC1)CNCc1ccccc12.O=C(O)C(F)(F)F`, the Inhibition in the experiment with Plasmodium falciparum [1] is 95%; with Plasmodium falciparum [2], 58%; with HepG2 it was 26%.

With `CN/C(=C\[N+](=O)[O-])NCCSCc1cc(C)c(CN(C)C)s1`, the Inhibition in the experiment on Plasmodium falciparum [1] was 98%; with Plasmodium falciparum [2], 96%; in the experiment on HepG2, 48%.

With `CC(=O)C1=NN(c2ccc(Cl)cc2)C(c2cccs2)N1c1ccccc1` (configuration not stated), the Inhibition in the experiment on Plasmodium falciparum [1] was determined as 88%; in the experiment with Plasmodium falciparum [2] it was 70%; in the experiment on HepG2, 0%.

As to `CCCNS(=O)(=O)c1ccc(NC(=O)C(C)Oc2ccc([N+](=O)[O-])cc2)cc1` (configuration not stated), the Inhibition is on record as 100% with Plasmodium falciparum [1], 37% in the experiment on Plasmodium falciparum [2] and 3% in the experiment with HepG2.

Consider `CCC[C@@H]([C@@H](CC1CCCCC1)C(=O)N[C@H](C(=O)Nc1ccccn1)[C@H](C)CC)N(O)C=O`, for which the Inhibition with Plasmodium falciparum [1] is given as 96%; with Plasmodium falciparum [2] it was 87%; in the experiment with HepG2, 24%.

In the case of `CN(C)CCNc1ncnc2c1[nH]c1ccc(Cl)cc12`, the Inhibition was found to be 100% in the experiment with Plasmodium falciparum [1], 8% in the experiment on Plasmodium falciparum [2] and 7% in the experiment on HepG2.

`COc1ccc(NC(=O)[C@H](Cc2ccccc2)Nc2cc(C)nc(NCCN3CCCC3)n2)cc1.O=C(O)C(F)(F)F`: the Inhibition in the experiment on Plasmodium falciparum [1] stood at 97%; with Plasmodium falciparum [2], 3%; in the experiment on HepG2, 15%.

Take `CC[C@H](C)CNC(=O)c1cncc(-c2ccc(CNCC3CNCCCO3)cc2)c1.O=C(O)C(F)(F)F` (some centres not stated): the figures for the Inhibition in the experiment with Plasmodium falciparum [1], with Plasmodium falciparum [2] and in the experiment on HepG2 were 100%, 0% and 0%, respectively.

`Cc1cc(Cl)c(S(=O)(=O)NC(C)(C)C)cc1OCC(=O)NC1CCCCC1`: the values for the Inhibition in the experiment on Plasmodium falciparum [1], in the experiment on Plasmodium falciparum [2] and in the experiment on HepG2 were 93%, 53% and 10%, respectively.

With `Clc1nc(Cl)c2c(ccn2Cc2ccccc2)n1`, the figures for the Inhibition in the experiment on Plasmodium falciparum [1], in the experiment on Plasmodium falciparum [2] and with HepG2 were 100%, 61% and 0%, respectively.

For `CC(=O)c1ccc2c(c1)C(NC(=O)c1cccc(Cl)c1Cl)C(CO)C(C)(C)O2` (configuration not stated), the Inhibition in the experiment with Plasmodium falciparum [1] amounted to 99%; with Plasmodium falciparum [2], 44%; in the experiment with HepG2 it was 5%.

Turning to `CCCN(CCC)C(=O)c1cc(C(=O)N[C@@H](Cc2ccccc2)[C@H](O)CNC2CC2)cc(N2CCCCS2(=O)=O)c1`, the Inhibition in the experiment with Plasmodium falciparum [1] was determined as 100%; in the experiment with Plasmodium falciparum [2], 98%; in the experiment with HepG2 it was 0%.

`CCCCN1CCN(c2cc(NS(=O)(=O)c3ccc(C(=O)Nc4ccc(C(F)(F)F)cc4)cc3)ccc2OC)CC1.O=C(O)C(F)(F)F`: the Inhibition with Plasmodium falciparum [1] worked out at 99%; in the experiment on Plasmodium falciparum [2] it was 20%; with HepG2, 17%.

Consider `COc1ccc2nccc(N(C)CC3(O)CCC(NCc4ccc5c(n4)NC(=O)CS5)CC3)c2n1.Cl` (configuration not stated), for which the Inhibition in the experiment with Plasmodium falciparum [1] is reported as 98%; in the experiment with Plasmodium falciparum [2], 23%; with HepG2, 1%.

With `Cc1ccc(NC(=O)c2ccc(N3CCC(c4ccccc4C)CC3)nc2)cc1.O=C(O)C(F)(F)F`, the Inhibition is given as 83% in the experiment on Plasmodium falciparum [1], 72% in the experiment with Plasmodium falciparum [2] and 49% in the experiment with HepG2.

For `CCC[C@@H]([C@@H](CC1CCC(C)CC1)C(=O)N[C@@H](CCCCNC(=O)c1ccccn1)C(=O)Nc1nccs1)N(O)C=O` (some centres not stated), the results for the Inhibition in the experiment with Plasmodium falciparum [1], in the experiment with Plasmodium falciparum [2] and with HepG2 were 100%, 79% and 25%, respectively.

As for `COc1ccc2nccc([C@@H](O)CN3CCC(NCc4cc5oc(=O)[nH]c5cc4F)CC3)c2c1.O=C(O)C(=O)O`, the Inhibition in the experiment on Plasmodium falciparum [1] is recorded as 99%; in the experiment with Plasmodium falciparum [2] it was 4%; with HepG2, 0%.

`COc1ccc(NC(C)C(=O)Nc2ccc(Br)cc2)cc1S(=O)(=O)N1CCCCC1` (configuration not stated): the Inhibition in the experiment with Plasmodium falciparum [1] is listed as 99%; in the experiment on Plasmodium falciparum [2] it was 97%; in the experiment on HepG2, 2%.

For the compound `CN1CCN(CC2(Nc3nccc(NCc4ccc(Cl)cc4Cl)n3)CCCCC2)CC1`, the results for the Inhibition in the experiment on Plasmodium falciparum [1], in the experiment on Plasmodium falciparum [2] and in the experiment with HepG2 were 98%, 58% and 98%, respectively.

With `Nc1nc2c(c(=O)[nH]1)CN(S(=O)(=O)c1ccc(C(=O)N[C@@H](CCC(=O)O)C(=O)O)cc1)CC2`, the Inhibition is reported as 95% in the experiment on Plasmodium falciparum [1], 96% in the experiment with Plasmodium falciparum [2] and 49% with HepG2.

`CCc1c(CCNCCc2cccc(CCNCCc3ccc(OC)c(OC)c3CC)c2)ccc(OC)c1OC.Cl`: the results for the Inhibition in the experiment with Plasmodium falciparum [1], with Plasmodium falciparum [2] and in the experiment on HepG2 were 81%, 67% and 100%, respectively.

`Cl.N#Cc1ccc2c(c1)CCN(CCC1CCC(NC(=O)Nc3ccnc4ccccc34)CC1)C2` (configuration not stated): the Inhibition stood at 100% in the experiment with Plasmodium falciparum [1], 77% with Plasmodium falciparum [2] and 38% in the experiment with HepG2.

These data come from ChEMBL document CHEMBL1157539, “Thousands of chemical starting points for antimalarial lead identification” (Nature, 2010).
